From PubChem BioAssay AID686978 (National Center for Advancing Translational Sciences (NCATS), 2013) come the findings set out here.

“And” between values parts separate entries of the source, which are not always exact repeats. Equal values may be shown once. Among all 420,000 compounds or so, about 64,000 (15%) were called active. About 27% were inconclusive and are not listed. Calls follow the shape of the dose curve; as a rule, active = well fitted inhibition curve with a large enough effect; inconclusive = small, poorly fitted or top-dose-only effect; inactive = flat fitted curve, though single readings scatter. A selection follows. Entries that show only a call come without a potency.
Potency is read from the fitted curve at half-maximal effect.

The nature of the assay: qHTS for Inhibitors of human tyrosyl-DNA phosphodiesterase 1 (TDP1): qHTS in cells in absence of CPT. Also: nearly all actives have a fitted effect of over 55% in size. Conditions: DT40 Tdp1-/- hTDP1 cells, no CPT, ATP luminescence, 48 h; activity change, negative = growth inhibition: at 46.2 µM (top of the series). Put shortly: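 DT40 Tdp1-/-;hTDP1 cells, no CPT (DMSO vehicle only), 400 cells/well; compounds pin-transferred; ≥48 hr, 37 °C; CellTiter-Glo 30 min RT dark, luminescence read.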
On the technique in general: Quantitative high-throughput screening tests each substance at several concentrations.
For `O=C(Nc1ccc(C2CC2(Cl)Cl)cc1)c1cccc([N+](=O)[O-])c1` (stereo not drawn), the Potency is 18.4 µM (active). The value for `C=CCn1c(=O)n(C)c2c(=O)n(C)c(=O)n(C)c21` was “inactive”; that for `CCCCC(NS(=O)(=O)c1ccc(C)cc1)C(=O)Oc1ccc2c3c(c(=O)oc2c1)CCC3` (stereo not drawn) was “inactive”. The value for `CCN(CC)C(=O)C1=C(C)N(Cc2ccccc2)C(=O)C(CC(=O)NC(c2ccccc2)c2ccccc2)C1` (stereo not drawn) was 18.4 µM (active); that for `COc1cccc(CNn2cn[nH]c2=S)c1OCc1ccccc1` was “inactive”.

With `COc1ccc(C2=NN(C(=O)c3ccccc3C(=O)O)C(c3ccccc3O)C2)cc1` (stereo not drawn), the Potency entry is “inactive”.

With `COc1cc(CNCCSc2nnnn2C)ccc1OCc1ccc(Cl)cc1Cl`, the Potency was 23.1 µM (active). `CCOC(=O)c1sc(NC(=O)CSc2nc(O)c(Cc3ccccc3)c(=O)[nH]2)nc1C`: the Potency entry was “inactive”. To `Cc1cccc(N2CCN(C(=O)c3cnc(N4CCCC4)nc3C)CC2)c1C` belongs 20.6 µM (active); to `Cc1ccc(OCC(=O)N/N=C\c2ccco2)c(C)c1`, “inactive”.

Turning to `CCc1nc2nc(C)c(NS(=O)(=O)c3ccc4c(c3)CCCC4)c(=O)n2[nH]1`, the Potency result was “inactive”. To `Cc1ccc(COc2ccc(/C=N/NC(=O)CN3CCCCC3)cc2)cc1` belongs “inactive”; to `O=C1CC2(CC(c3ccc(Cl)cc3)=NO2)C(=O)N1c1ccccc1` (stereo not drawn), “inactive”; to `OCCCNC(c1ccccc1)c1ccc(O)cc1` (stereo not drawn), “inactive”. The value for `O=C(CNC(=O)c1ccc2ccccc2c1)Nc1ncccc1O` was “inactive”; that for `CCOC(=O)CCC(=O)OCC(=O)NC(C)C1CC2CCC1C2` (stereo not drawn) was “inactive”; that for `CN(NC(=O)c1ccccc1F)c1nc(C(F)(F)F)nc2ccccc12` was 0.206 µM (active). As to `O=C(O)c1ccccc1-c1ccccc1C(=O)Nc1cccc2ccccc12`, the Potency result was “inactive”. Consider `COc1ccc(Cc2nnc(SCC(=O)c3cccc([N+](=O)[O-])c3)n2C)cc1`, for which the Potency result was “inactive”. With `COCCc1nn2c(=O)cc(COC(=O)c3cc(OC)c(OC)c(OC)c3)nc2s1`, the Potency entry was “inactive”. With `CCc1c(O)nc(SCC(=O)N2CCCCC2)n(-c2ccccc2C)c1=O`, the Potency result is “inactive”.

As for `O=S(=O)(NCc1ccc2c(c1)OCO2)c1cccc2nsnc12`, the Potency entry is “inactive”. `O=S(=O)(Nc1ccc(-n2cnnn2)cc1)c1ccc(Cl)cc1`: the Potency result is “inactive”.

Consider `CCCCn1c(=O)c(C(C)=O)c(O)c2ccccc21`, for which the Potency entry is “inactive”. On to `O=C(O)c1ccc(NS(=O)(=O)c2cccc3nsnc23)cc1`, for which the Potency entry is “inactive”. For `CSCC(NS(=O)(=O)c1ccc(C)cc1)C(=O)O` (stereo not drawn), the Potency entry was “inactive”. The value for `COc1ccc(CN2CCCC(C(=O)c3ccc(Cl)cc3)C2)cc1Cn1cncn1` (stereo not drawn) was 18.4 µM (active). Take `COc1ccc(OCC(=O)NNC(=O)c2cccc(C)c2)cc1`: the Potency entry is “inactive”. The value for `COC(=O)c1ccc(CN2CCCC(C(=O)Nc3cccc(-n4cnnn4)c3)C2)cc1` (stereo not drawn) was 16.4 µM (active); that for `NC(=O)Cn1c(=O)oc2ccccc21` was “inactive”. To `CN(C(=O)c1ccc(NC(=O)Cc2cccc(NC(=O)C3CCN(C(=O)c4ccccc4)CC3)c2)cc1)C1CC1` belongs “inactive”; to `CCOC(=O)N1CCN(C(=O)c2cn(C)c3ccc(S(=O)(=O)N(CC)CC)cc3c2=O)CC1`, “inactive”; to `CC(=O)c1ccc(S(=O)(=O)Nc2ccc(C(=O)NCC(c3ccccc3)N(C)C)cc2)cc1` (stereo not drawn), “inactive”.

In the case of `CN(C)S(=O)(=O)c1cccc(-c2nn(-c3ccccc3)cc2/C=C2\SC(=S)N(CC(=O)O)C2=O)c1`, the Potency result was “inactive”. As to `CCn1c(C(C)C)n[nH]c1=S`, the Potency entry was “inactive”. As to `COc1ccc(CCNC2=C(Cl)C(=O)N(Cc3ccccc3)C2=O)cc1OC`, the Potency was 20.6 µM (active). In the case of `CC(=O)c1cc(C#N)c(N2CC(C)OC(C)C2)nc1C` (stereo not drawn), the Potency result is “inactive”. The value for `COc1ccc2oc(N)c(C=O)c(=O)c2c1` was “inactive”; that for `O=C(CSCc1ccc([N+](=O)[O-])cc1)Nc1cccc(C(=O)Nc2ccccc2C(=O)O)c1` was “inactive”.

For the compound `COc1ccc(N(CC(=O)N2CCOCC2)S(=O)(=O)c2ccccc2)cc1Cl`, the Potency entry is “inactive”. To `CC1CCCC(NC(=O)CSc2nccn2C)C1C` (stereo not drawn) belongs “inactive”. With `O=C(NC(=S)Nc1ccc(S(=O)(=O)Nc2ncccn2)cc1)c1cccc(Br)c1`, the Potency result was “inactive”. Regarding `Brc1nc2ncnc(NCc3ccco3)c2[nH]1`, the Potency entry was “inactive”. To `COc1ccc(OC)c(-c2csc(NC(=O)COC(=O)C3CC3)n2)c1` belongs “inactive”; to `CCOC(=O)c1ccc(NC(=O)CSc2nc3c([nH]c4ccccc43)c(=O)n2C)cc1`, 9.2 µM (active). `COc1ccc(C(=O)N2CCC(C(=O)Nc3ccc(C)cc3)CC2)cc1`: the Potency was 10.3 µM (active). The value for `Cc1cc(C)c(NC(=S)N2CCCC2C(=O)O)c(C)c1` (stereo not drawn) was “inactive”. The value for `Cc1cccc(C)c1NC(=O)CNC(=O)C1CCCC1` was “inactive”. To `Cc1ccc(NC(=O)O/N=C/c2cccc([N+](=O)[O-])c2)cc1` belongs “inactive”. Take `COc1cc(C(=O)N2CCN(C3CCC(C)CC3)CC2)cc(OC)c1OC` (stereo not drawn): the Potency result was “inactive”.

Turning to `CC1(C(=O)Nc2cccc3c2CCCC3)CCN1C(=O)CCc1ccc(Cl)cc1Cl` (stereo not drawn), the Potency was 23.1 µM (active). The value for `Cc1ccc(-n2nc3c(c2NC(=O)c2ccc4c(c2)OCO4)CSC3)c(C)c1` was “inactive”; that for `CN(C)c1nc(-c2cccnc2)nc(-c2ccc(Cl)cc2)c1C#N` was “inactive”; that for `COc1ccc(NC(=O)CN(C)C(=O)CNC(=O)C2CCCCC2)cc1` was “inactive”.

Turning to `COc1ccc(C(=O)Nc2ccc3nc(N4CCCCC4)cc(C)c3c2)cc1OC`, the Potency was 14.6 µM (active) and 16.4 µM (active). To `Cn1c(=O)c2c(nc(SCCNS(=O)(=O)c3ccccc3)n2C)n(C)c1=O` belongs “inactive”; to `Cc1noc(C)c1S(=O)(=O)Nc1ccc(C(=O)O)cc1`, “inactive”. As for `Cc1ccc(CN2CCN(Cc3ccc(OCCO)cc3)CC2CCO)o1` (stereo not drawn), the Potency result was “inactive”. Consider `CC(CO)(CO)NC(=O)c1ccc(=O)[nH]n1`, for which the Potency entry was “inactive”. The value for `CCc1cccc(C)c1NC(=O)CSc1nnc(-c2ccco2)n1N` was “inactive”.

As for `Cc1c(C(=O)Nc2cccc(-c3nnc4n3CCCCC4)c2)oc2ccccc12`, the Potency is 16.4 µM (active). To `CCCCC(=O)N/N=C(\C)CC(=O)Nc1cc(Cl)ccc1OC` belongs “inactive”.

As for `C=C(C)CNC(=O)c1ccc(OC2CCN(C(=O)COC)CC2)cc1`, the Potency entry is “inactive”.
